The values that follow come from PubChem BioAssay (EPA / NIEHS).

As usually defined, the AC50 is the midpoint of the concentration-response curve, whichever way the signal moves.

The structures appear in SMILES notation. Where “and” joins values, the source holds several entries; their conditions need not be identical. Identical values can stand only once. Inconclusive results are not listed. The source holds several records for some structures; these can differ, active in one and inactive in another. Calls of active or inactive are those of the source. The calls were made as follows, unless noted: active = hit-call score of the fitted dose curve at least 0.9, where 1 is the maximum; inactive = score below 0.9.

Experiment [1] is described as follows: CCTE_Shafer_MEA_acute_per_burst_spike_number_mean: CCTE's Neural Acute Assay for Average Number of Spikes Per Burst, Shafer Lab (AID 2284015).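 Also: hits are decreases in mean spikes per burst versus baseline.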 Summed up:
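We recorded spontaneous network firing of rat cortical neurons for 40 min before and 40 min during exposure to compound at 0.03-40 uM, at 37 C. Spikes were detected adaptively at 8x rms noise, and the change in average spikes per burst was fitted against DMSO.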

Experiment [2] in a line: CCTE_Shafer_MEA_acute_interburst_interval_mean: CCTE's Neural Acute Assay for Mean Interburst Interval, Shafer Lab (AID 2284016).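 Also: percent change of mean interburst interval versus each well's own pre-dose baseline; curves fitted for decrease in interburst interval relative to DMSO.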 Summed up:
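MEA recording of spontaneous network bursting in primary rat cortical cultures; mean interburst interval was compared before and after a 40-min compound exposure (0.03-40 uM) and expressed as percent change, relative to DMSO.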

A short description of experiment [3]: CCTE_Shafer_MEA_acute_burst_percentage_mean: CCTE's Neural Acute Assay for Percentage of Spikes in a Burst, Shafer Lab (AID 2284017).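 Also: curve fitted for loss of signal so potency reflects decreased burst percentage.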 Summed up:
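Compounds were tested at 0.03-40 uM on primary rat cortical neuron networks grown over microelectrodes, with at least three wells per compound. Spontaneous firing was recorded for 40 min before and 40 min after dosing, and the change in burst percentage was computed per well.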

Experiment [4] in a line: CCTE_Shafer_MEA_acute_per_network_burst_spike_number_mean: CCTE's Neural Acute Assay for Average Number of Spikes in a Network Burst, Shafer Lab (AID 2284019). Summed up: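 Rat cortical cultures, DIV 13/15; spike threshold 8x rms noise, 300-5000 Hz band-pass, 12.5 kHz sampling; wells need >/= 10 active electrodes. Compound 0.03-40 uM, 40 min, 37 C; % change vs own baseline, DMSO negative control.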

The nature of experiment [5]: CCTE_Shafer_MEA_acute_per_network_burst_spike_number_std: CCTE's Neural Acute Assay for Standard Deviation of Number of Spikes in a Network Burst, Shafer Lab (AID 2284020).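 Also: fitted for decrease in spike-number SD versus DMSO so actives lower it.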 Summed up: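 Rat cortical cultures, DIV 13/15, 37 C; 20-min stabilisation, 40-min baseline, compound 0.03-40 uM, 40-min re-record. Spikes detected at 8x rms noise (300-5000 Hz band-pass). Readout: % change from baseline in per-burst spike-number SD.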

A short description of experiment [6]: CCTE_Shafer_MEA_acute_network_burst_percentage: CCTE's Neural Acute Assay for Percentage of Network Bursts, Shafer Lab (AID 2284022).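 Also: curves fitted for loss so actives lower network burst percentage.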 Summed up: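 Network burst percentage (spikes in network bursts divided by total spikes) recorded at 37 C over 40 min baseline and 40 min after compound, 0.03-40 uM, in rat cortical cultures at DIV 13 or 15. Analysed as percent change from baseline versus DMSO.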

Experiment [7] in a line: CCTE_Shafer_MEA_acute_cross_correlation_area: CCTE's Neural Acute Assay for Area of Cross Correlation, Shafer Lab (AID 2284024).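 Also: area under pooled inter-electrode spike cross-correlation near zero lag as percent change from own baseline; curves fitted for loss of cross-correlation area so actives lower synchrony.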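 As to outcome: rat primary cortical neuron networks on 48-well MEA at DIV 13 or 15 with 40 min exposure.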 The essentials:
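Percent change in well-wide cross-correlation area (window around zero lag) between 40 min baseline and 40 min post-compound recordings, 37 C; rat cortical cultures on MEA at DIV 13 or 15, dosed 0.03-40 uM, wells needing >/= 10 active electrodes.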

A short description of experiment [8]: CCTE_Shafer_MEA_acute_cross_correlation_HWHM: CCTE's Neural Acute Assay for Cross Correlation at Half Width at Half Maximum, Shafer Lab (AID 2284026).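 Also: percent change per well from pre-dose baseline in spike cross-correlogram half width; hits are a decrease in cross-correlogram half width relative to DMSO.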 The essentials:
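Per-well percent change in cross-correlogram half width at half maximum, derived from 40-min recordings before and after compound (0.03-40 uM) at 37 C. Cultures were rat cortical neurons, DIV 13 or 15, with adaptive spike detection at 8x rms.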

Experiment [9] is described as follows: CCTE_Shafer_MEA_acute_synchrony_index: CCTE's Neural Acute Assay for Synchrony, Shafer Lab (AID 2284027).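 Also: network synchrony index of spontaneous spiking in primary rat cortical neurons on MEAs; fitted for loss of signal so actives lower synchrony relative to DMSO.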 The essentials:
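Plates equilibrated 20 min at 37 C, baseline recorded 40 min, compound (0.03-40 uM) added, then 40 min more recorded. Cells: primary rat cortical neurons, DIV 13 or 15. Per-well synchrony index change analysed in negative direction against DMSO.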

Experiment [10] can be described thus: CCTE_Deisenroth_AIME_384WELL_CTox_Active: Cytotoxicity Assessment (CTOX) in CCTE's 384-well Estrogen Receptor Transactivation Assay with AIME metabolic competence (metabolism positive), Deisenroth Lab (AID 2284037; active = hit-call score of the fitted dose curve at least 0.9, where 1 is the maximum;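 also: chemicals first conditioned 2 h by alginate-bound induced rat liver S9 before cells; activity means signal loss indicating cell death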). Summed up: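 Chemicals pre-incubated 2 hours with alginate-immobilised phenobarbital/beta-naphthoflavone-induced male Sprague Dawley rat liver S9, then conditioned medium applied 24 hour to VM7Luc4E2 cells. Viability by fluorogenic protease substrate; 10-point series 0.002 - 200 uM.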

Experiment [11] in a line: CCTE_Deisenroth_AIME_384WELL_CTox_Inactive: Cytotoxicity Assessment (CTOX) in CCTE's 384-well Estrogen Receptor Transactivation Assay without AIME metabolic competence (metabolism negative), Deisenroth Lab (AID 2284039; active = hit-call score of the fitted dose curve at least 0.9, where 1 is the maximum;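 also: cell viability via live-cell protease substrate cleaved to fluorescent probe; cells exposed 24 h to medium preincubated 2 h with alginate-water beads without S9; loss of fluorescence signal means loss of viability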). The essentials:
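Fluorescence from a live-cell protease substrate, read after 24 h in VM7Luc4E2 cells, indicated viability. Test medium came from a 2 h AIME step without hepatic S9 (alginate-water microspheres); concentrations spanned 0.002 - 200 uM, single technical replicate per run.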

Experiment [12] can be described thus: CCTE_Shafer_MEA_dev_firing_rate_mean: CCTE's Neural Network Formation Assay for Mean Firing Rate, Shafer Lab (AID 2284031).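 As to AC50: curve fitted for loss of firing so AC50 reflects decreased mean firing rate.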 Summed up: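 Steps: seed rat cortical cells (1.5 x 10^5/well) with laminin on PEI-coated MEA; dose day 0; record DIV 5/7/9/12, full media and compound exchange after DIV 5 and 9 recordings; compute well-mean firing rate AUC.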
A short description of experiment [13]: CCTE_Shafer_MEA_dev_per_burst_spike_percent: CCTE's Neural Network Formation Assay for Percent of Spikes in a Burst, Shafer Lab (AID 2284032).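 As to AC50: fitted as a decrease in burst spike percentage below DMSO baseline.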 The essentials:
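Value is trapezoidal AUC over recordings on days 5, 7, 9 and 12 of the well-mean fraction of spikes falling in single-electrode bursts; rat cortical cultures exposed continuously from plating, treatment renewed DIV 5 and 9, fitted downward against DMSO.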

Experiment [14] is described as follows: CCTE_Shafer_MEA_dev_active_electrodes_number: CCTE's Neural Network Formation Assay for Number of Active Electrodes, Shafer Lab (AID 2284040; active = hit-call score of the fitted dose curve at least 0.9, where 1 is the maximum;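 as to AC50: potency for loss of active electrodes versus DMSO so lower counts are hits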). The essentials: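 Counts electrodes per well firing at least 5 spikes/min, recorded on days 5, 7, 9 and 12 in rat cortical cultures dosed continuously from plating (treatment refreshed DIV 5, 9). Value is the area under the curve over recordings, fitted downward relative to DMSO.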

The nature of experiment [15]: CCTE_Shafer_MEA_dev_burst_rate: CCTE's Neural Network Formation Assay for Burst Rate, Shafer Lab (AID 2284042).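 As to AC50: potency for loss of burst rate below DMSO control.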 The essentials:
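Developmental network assay measuring how 12-day exposure of rat cortical neuron cultures alters bursting on extracellular MEA recordings. Values are AUC of well-mean burst rate across four recording days, relative to DMSO vehicle.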

The nature of experiment [16]: CCTE_Shafer_MEA_dev_per_burst_interspike_interval: CCTE's Neural Network Formation Assay for Burst Interspike Interval, Shafer Lab (AID 2284044).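 As to AC50: potency for a decrease of within-burst interspike interval below DMSO level.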 The essentials: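 Mean interspike interval within single-electrode bursts, averaged over bursting electrodes, from rat cortical cultures on MEA plates recorded on days 5, 7, 9 and 12. Continuous compound exposure from plating; trapezoidal AUC fitted downward relative to DMSO.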

Experiment [17] in a line: CCTE_Shafer_MEA_dev_bursting_electrodes_number: CCTE's Neural Network Formation Assay for Number of Bursting Electrodes, Shafer Lab (AID 2284043; active = hit-call score of the fitted dose curve at least 0.9, where 1 is the maximum;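 as to AC50: potency is for loss of bursting electrodes relative to DMSO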). Summed up:
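Rat cortical primary neurons, 48-well MEA, 16 electrodes/well; dosing DIV 0–12, re-dosed with full media change DIV 5, 9. Recordings DIV 5/7/9/12, AxIS adaptive spike detector; bursting electrode = ≥1 burst/2 min. AUC across days; loss of signal vs DMSO.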

The target in experiment [18] is Estrogen receptor (Homo sapiens) (UniProt P03372). Put plainly: CCTE_Deisenroth_AIME_384WELL_LUC_Shift: CCTE's 384-well Estrogen Receptor Transactivation Assay with AIME metabolic competence data shift (ERTA luciferase; difference in metabolism positive and negative), Deisenroth Lab (AID 2284041).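 Also: shift is response with S9 minus without S9 so positive means metabolism raised ER signal.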 The essentials:
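Chemicals (0.002–200 uM, 10 points) pre-incubated 2 h with alginate-encapsulated induced male Sprague Dawley rat liver S9 or S9-free, then medium applied 24 h to VM7Luc4E2 cells; luciferase. Endpoint is per-concentration difference, S9-positive minus negative.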

Experiment [19] shares this target. Put plainly: CCTE_Deisenroth_AIME_384WELL_LUC_Active: CCTE's 384-well Estrogen Receptor Transactivation Assay with AIME metabolic competence (ERTA luciferase; metabolism positive), Deisenroth Lab (AID 2284030; active = hit-call score of the fitted dose curve at least 0.9, where 1 is the maximum). Summed up: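 VM7Luc4E2 breast cells were given, for 24 hours, medium pre-incubated for 2 hours with parent chemical (0.002-200 uM, 10 concentrations) and alginate-encapsulated phenobarbital/beta-naphthoflavone-induced rat hepatic S9. Luciferase gain of signal was fitted against 17beta-estradiol; n=4 or more.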

Experiment [20] has the same target. Kind of experiment: CCTE_Deisenroth_AIME_384WELL_LUC_Inactive: CCTE's 384-well Estrogen Receptor Transactivation Assay without AIME metabolic competence (ERTA luciferase; metabolism negative), Deisenroth Lab (AID 2284038; active = hit-call score of the fitted dose curve at least 0.9, where 1 is the maximum;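 also: VM7Luc4E2 breast cells given medium preincubated 2 h with S9-free microspheres; hits raise estrogen receptor luciferase signal so potencies reflect agonists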). The essentials: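 VM7Luc4E2 ER transactivation, luciferase bioluminescence after 24 h, using medium pre-incubated 2 h with S9-free alginate microspheres. Concentrations 0.002–200 uM; gain of signal fitted relative to 17beta-estradiol.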

Estrogen receptor (Homo sapiens), sequence (P03372 whole entry, looked up): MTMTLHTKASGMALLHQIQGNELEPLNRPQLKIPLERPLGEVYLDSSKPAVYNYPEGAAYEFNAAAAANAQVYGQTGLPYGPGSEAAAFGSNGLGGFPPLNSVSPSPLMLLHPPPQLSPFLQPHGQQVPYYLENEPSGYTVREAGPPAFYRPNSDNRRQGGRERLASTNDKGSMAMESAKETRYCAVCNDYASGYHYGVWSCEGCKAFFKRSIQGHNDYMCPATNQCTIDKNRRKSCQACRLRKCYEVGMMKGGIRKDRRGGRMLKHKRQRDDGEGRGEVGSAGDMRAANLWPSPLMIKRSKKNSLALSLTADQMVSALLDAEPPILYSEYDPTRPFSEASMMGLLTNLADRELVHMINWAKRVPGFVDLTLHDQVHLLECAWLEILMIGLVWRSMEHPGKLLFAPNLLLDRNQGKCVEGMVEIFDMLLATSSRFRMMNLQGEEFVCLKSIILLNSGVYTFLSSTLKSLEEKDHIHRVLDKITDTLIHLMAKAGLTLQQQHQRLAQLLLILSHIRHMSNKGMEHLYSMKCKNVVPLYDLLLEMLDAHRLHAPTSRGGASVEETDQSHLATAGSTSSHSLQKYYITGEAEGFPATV

Take `N#CSCSC#N`: the compound was called inactive in experiment [1], in [4], in [5], in experiment [7], in [8] and in experiment [10]. Moreover, in experiment [11], the outcome was inactive. The AC50 was 30.5 µM (active) in experiment [2], 27 µM (active) in experiment [3], 30.5 µM (active) in experiment [6] and 28.4 µM (active) in experiment [9].
As to `CCOP(=O)(SC(C)CC)N1CCSC1=O` (stereo not given), the compound was called inactive in [12], in experiment [13], in [10], in experiment [11], in [14] and in experiment [15]. The call in experiment [16] was inactive.
For the compound `CCOP(=O)(OCC)Oc1cc(C)nc(C(C)C)n1`, the outcome in experiment [12], in [13], in experiment [14], in [15], in [17] and in experiment [16] was inactive.
As to `CCOP(=S)(OCC)OC(Cl)C(Cl)(Cl)Cl` (stereo not given), the AC50 in [12] is 23.4 µM (active); in experiment [13] it was 50 µM (active) and 19 µM (active); in experiment [14] it was 50 µM (active) and 22.9 µM (active); in experiment [15], 77.2 µM (active) and 23.6 µM (active); in [17], 31.8 µM (active) and 23.2 µM (active); in experiment [16], 23.4 µM (active). For the same compound, in [16], the call was inactive.
Regarding `CC(C1CC1)C(O)(Cn1cncn1)c1ccc(Cl)cc1` (stereo not given), the call in [11] was inactive.
On to `CSc1nc(NC(C)C)nc(NC(C)C)n1`, for which the compound was classed as inactive in experiment [11] and in experiment [18].
Take `CCCCOC(=O)[C@@H](C)Oc1ccc(Oc2ccc(C#N)cc2F)cc1`: the outcome in experiment [19], in [10], in [20] and in [18] was inactive.
Consider `CON=C(C(=O)OC)c1ccccc1CON=C(C)c1cccc(C(F)(F)F)c1`, for which the AC50 in [1] is 0.767 µM (active); in [2], 4.19 µM (active); in [3], 1.12 µM (active); in [5], 0.59 µM (active); in experiment [7] it was 0.162 µM (active); in experiment [8] it was 0.278 µM (active). The AC50 in experiment [9] was 2.25 µM (active); in experiment [12], 639 nM (active) and 964 nM (active); in [13], 1.11 µM (active) and 1.32 µM (active); in experiment [10] it was 19.8 µM (active); in experiment [14], 775 nM (active) and 838 nM (active); in [15] it was 655 nM (active) and 1.28 µM (active). For the same compound, the AC50 in experiment [17] is 728 nM (active) and 758 nM (active); in [16], 1.53 µM (active) and 2.32 µM (active). Besides, the compound was classed as inactive in experiment [4] and in experiment [11].
For `CCC(CC)Nc1c([N+](=O)[O-])cc(C)c(C)c1[N+](=O)[O-]`, in experiment [11], the compound was called inactive.
With `CCOP(=S)(OCC)Oc1ccc([N+](=O)[O-])cc1`, the outcome in experiment [12], in experiment [13], in experiment [14], in experiment [15], in [17] and in experiment [16] was inactive.
Take `CCCSP(=O)(OCC)Oc1ccc(Br)cc1Cl` (stereo not given): the call in experiment [12], in experiment [13], in experiment [10], in experiment [11], in experiment [14] and in experiment [15] was inactive. Further, the compound was called inactive in experiment [17] and in [16].
Take `C#CC(C)(C)NC(=O)c1cc(Cl)cc(Cl)c1`: the compound was classed as inactive in [10] and in experiment [11].
For the compound `CCCCSP(=O)(SCCCC)SCCCC`, the AC50 in [12] was 66.3 µM (active) and 11.5 µM (active); in [13], 31.1 µM (active) and 49.9 µM (active); in [14] it was 34.3 µM (active) and 15.2 µM (active); in experiment [15], 71.4 µM (active); in experiment [17] it was 32 µM (active) and 15.8 µM (active); in [16] it was 50 µM (active) and 18.8 µM (active). Also, the compound was called inactive in experiment [15].
As for `CCC(=NOC/C=C/Cl)C1=C(O)CC(C2CCOCC2)CC1=O` (stereo not given), the compound was called inactive in [10] and in experiment [11].
